Results reported in PubChem BioAssay (EPA / NIEHS).
The source made the active and inactive calls. The calls were made as follows: active = hit-call score of the fitted dose curve at least 0.9, where 1 is the maximum; inactive = score below 0.9.

What follows are compounds tested on ATP-citrate lyase (ACLY), ACLY (gene 47) (assay: LTEA_HepaRG_ACLY: Life Technologies and Expression Analysis (LTEA) Assay for ATP-citrate lyase (ACLY) using HepaRG (AID 2283466)). Settings: mRNA level, 48 h; actives raise or lower the signal.
Outline: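 Differentiated HepaRG cells exposed 48 h in serum-free induction medium to eight half-log concentrations up to 100 uM in 0.5% DMSO, duplicates. Transcript measured by Fluidigm TaqMan qRT-PCR, normalized to ACTB, GAPDH, POLR2A; bidirectional fit versus DMSO.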

| Structure (SMILES) | outcome | AC50 |
| --- | --- | --- |
| COc1ccc(-n2nc(C(F)F)cc2-c2ccc(S(C)=O)cc2)cc1 (configuration not stated) | inactive | – |
| CCOCCO | inactive | – |
| O=C(NS(=O)(=O)/C=C/c1ccccc1)c1ccc(F)cc1Cl | inactive | – |
| CCCCCCCCCCCCCCCO | inactive | – |
| CCOC(=O)COc1ccc2c(c1)CC(NCC(O)c1cccc(Cl)c1)CC2 (configuration not stated) | inactive | – |
| CCCCCCCCO | inactive | – |
| CC(C)c1cccc(C(C)C)c1N1C(=O)c2ccc(O)cc2C1=O | – | 74.8 µM (active) |
| CNCc1ccc(NC(=O)c2c[nH]c3c2C(=O)CCC3)cc1 | inactive | – |
| CN(C)c1ccc(N=NS(=O)(=O)O)cc1 | inactive | – |
| O=C(O)CCN(C1(C(=O)NO)CCCC1)S(=O)(=O)c1ccc(Oc2ccc(F)cc2)cc1 | inactive | – |

Each compound was assayed on Peroxisomal acyl-coenzyme A oxidase 1 (ACOX1) gene, ACOX1 (gene 51) (assay: LTEA_HepaRG_ACOX1: Life Technologies and Expression Analysis (LTEA) Assay for Peroxisomal acyl-coenzyme A oxidase 1 (ACOX1) gene using HepaRG (AID 2283467)). Settings: mRNA level, 48 h; actives raise or lower the signal.
Outline: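 HepaRG cells, plated 48 h then switched to serum-free induction medium, were exposed in duplicate for 48 h to 8-point half-log concentrations up to 100 uM in 0.5% DMSO. ACOX1 mRNA was measured by qRT-PCR, normalized to ACTB/GAPDH/POLR2A, and fitted bidirectionally versus DMSO.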

| Structure (SMILES) | outcome | AC50 |
| --- | --- | --- |
| CC1(C)C(=O)N(Br)C(=O)N1Br | inactive | – |
| CC(=O)OCCC(C)C | inactive | – |
| CC(=O)c1ccc2c(c1)[C@H](NC(=O)c1ccc(F)cc1)[C@@H](O)C(C)(C)O2 | inactive | – |
| O=C(CCCCCCCCc1cccnc1)N1CCC(C=C(c2ccccc2)c2ccccc2)CC1 | – | 50 µM (active) |
| Cn1cnc([N+](=O)[O-])c1Sc1ncnc2nc[nH]c12 | inactive | – |
| Cn1c(=O)c2c(ncn2C)n(C)c1=O | inactive | – |
| CC(C)CC(C)(O)C#CC(C)(O)CC(C)C (configuration not stated) | inactive | – |
| COC(=O)c1c(Cl)c(Cl)c(C(=O)OC)c(Cl)c1Cl | inactive | – |
| CCn1nc(Cc2ccccc2)cc1C1CCN(C[C@H]2C[C@H](N(C)[C@@H](C(=O)O)C(C)C)C[C@@H]2c2cccc(F)c2)CC1 | inactive | – |
| CCCC(=O)OCC | inactive | – |
| CCCCCCCCCCCCCCCO | inactive | – |
| CN(C)c1ccc(N=NS(=O)(=O)O)cc1 | – | 12.9 µM (active) |
